SW480 rereplic: induces DNA re-replication in SW480 colon adenocarcinoma cells; Potency, µM (doses to about 46.1 µM), inactives show at the top dose re-replication activation, most hits filed as activators; SW480 DNA re-replication, Hoechst DNA content imaging, 48 h; hit rate 1.8% among 340,000; AID 624297; further: potency means the concentration at half of the fitted maximal effect; % of control where 0% means no effect; nearly all actives have a fitted effect of over 55% in size
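First, 250 cells per well were seeded. Next, compound or vehicle (23 nL) was pinned in, plates sat 48 hr at 37 C. Finally Hoechst was added for 40 min before fluorescence scanning.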
VP16 counter: Gal4-VP16 reporter inhibition counter-screen | Drosophila S2 Gal4-VP16 UAS-luciferase, luminescence, 20 h | hit rate 3.5% among 310,000 | Potency, µM (series often up to 53.6 µM), inactives show top-dose activity, negative = inhibition, actives largely listed as inhibitors;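 further: Gal4-VP16 expression switched on by copper sulfate through the metallothionein promoter; potency means the concentration at half of the fitted maximal effect; on the % scale 0 is the no-effect control and ±100 the full control effect; nearly all actives have a fitted effect of over 50% in size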
IL-1B inflam inh: blocks inflammasome-driven IL-1 beta release; THP-1 LPS/ATP IL-1B secretion, AlphaLISA, 16 h; stronger effect = lower value; activity change, % at 57.5 µM; hit rate 4.7% among 360,000; in the data active means activity change below about -50%; inconclusive means mostly about -30% to -49%; further: on the % scale 0 is the no-effect control and ±100 the full control effect
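Secreted IL-1B measured by AlphaLISA bead assay after 16 h compound exposure of THP-1 cells; compounds (final up to 57.5 uM) added 1 h before LPS (250 ng/mL) and ATP (1.25 mM) stimulation; lower signal means less secretion.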
MCF10A rerep: DNA re-replication induction in MCF 10a cells. AID 624296. Potency, µM (doses to about 46.1 µM), for inactives: at the highest dose activity, positive = re-replication, hits mostly activators. hit rate 2.9% among 350,000. MCF 10A DNA re-replication, Hoechst nuclear intensity, 48 h; further: potency means the concentration at half of the fitted maximal effect; % of control where 0% means no effect; nearly all actives have a fitted effect of over 50% in size
RORg inh: blocks mouse ROR gamma transcriptional activity | P51450 | Drosophila S2 Gal4-RORgamma UAS-luciferase reporter, 20 h | Potency, µM (titrated, usually from 53.6 µM), for the others: at the top dose activity change, negative = inhibition, hits mostly inhibitors | hit rate 5.4% among 310,000 | AID 2551; further: potency means the concentration at half of the fitted maximal effect; on the % scale 0 is the no-effect control and ±100 the full control effect; nearly all actives have a fitted effect of over 60% in size
Target sequence (P51450 whole entry, looked up, the tested form may be a part): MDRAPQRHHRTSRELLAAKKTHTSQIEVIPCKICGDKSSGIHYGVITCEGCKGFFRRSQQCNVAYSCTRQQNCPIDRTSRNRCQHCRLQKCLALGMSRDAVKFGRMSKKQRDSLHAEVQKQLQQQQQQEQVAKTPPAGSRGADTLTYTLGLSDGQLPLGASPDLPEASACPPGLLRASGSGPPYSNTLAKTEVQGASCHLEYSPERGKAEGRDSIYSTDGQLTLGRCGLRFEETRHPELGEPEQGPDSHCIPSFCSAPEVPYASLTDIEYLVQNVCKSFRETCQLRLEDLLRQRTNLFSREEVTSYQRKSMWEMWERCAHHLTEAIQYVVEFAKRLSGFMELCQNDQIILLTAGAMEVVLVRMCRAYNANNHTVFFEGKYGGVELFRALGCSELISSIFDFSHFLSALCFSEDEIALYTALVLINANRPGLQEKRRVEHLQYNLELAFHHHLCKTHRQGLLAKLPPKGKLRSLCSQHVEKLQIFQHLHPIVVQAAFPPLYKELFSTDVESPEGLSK
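Stable Schneider cell line, Gal4 DNA-binding domain fused to ROR gamma, UAS-luciferase. Cmpd 1 hr RT → CuSO4 700 uM final → 20 hr RT → luciferase reagent 10 min → luminescence.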
The depositor's hits bear a star; i = inactive; ? = inconclusive; . = no result given; [ ] = dose if it differs, or a comment. The list is not random: actives were taken first. Their share in the collection is about 11%. Unless noted, the call rests on the fitted dose curve; in most records, active means well fitted curve in the direction sought with a large enough effect; inconclusive means small, poorly fitted or top-dose-only effect, or another doubt; inactive means no such curve, though single readings can be large; an effect the other way counts as inactive or inconclusive.

SMILES	SW480 rereplic	VP16 counter	IL-1B inflam inh	MCF10A rerep	RORg inh
C/C(=N\NC(=S)NCc1ccccc1)c1ccc2ccccc2c1	?	4.5µM*	16	16µM*	2.5µM*
COC(=O)C1=C(C(=O)OC)C(c2ccccc2O)c2sc(=O)[nH]c2S1 (stereo unspecified)	1%	?	-96*	-10%	?
O=C(Nc1ccc(N2CCN(C(=O)c3ccccc3F)CC2)cc1)c1cncc(Br)c1	6%	-3%	-58*	?	43%
CC1CCc2c(C(=O)Nc3cccc(-c4nn[nH]n4)c3)csc2C1 (stereo unspecified)	8%	10%	0	14%	-1%
Cc1ccc2c(c1)[C@H]1[C@H](CO2)[C@H](c2ccccc2)[C@]2(C)C(=O)Nc3cc(Cl)ccc3C(=O)N12	?	.	-21	9.2µM*	.
O=C(NC1CCN(Cc2ccccc2)CC1)c1ccc(CS(=O)c2ccccc2Cl)o1 (stereo unspecified)	.	.	4	.	.
CCCCNCC(O)(c1ccc(Cl)cc1)c1ccc(Cl)cc1	-20%	-7%	-132*	?	-16%
COc1cc(C2=NOC(C(=O)NCc3ccc(F)cc3)C2)cc(OC)c1OC (stereo unspecified)	0.73µM*	2%	25	3.3µM*	2%
CCc1ccc2[nH]c(=O)c(CN(Cc3ccccc3)C(=O)Nc3ccccc3OC)cc2c1	?	-2%	-59*	-3%	35%
Cn1c(SCC(=O)Nc2ccccc2Oc2ccccc2)nnc1C1CC1	-4%	.	-5	1%	.
CCOC(=O)C1=C(N)Oc2ccc3ccccc3c2C1c1ccc(O)c(OC)c1 (stereo unspecified)	1%	0%	-17	?	10%
Cc1cccc(C)c1NC(=O)C1CCCN1S(=O)(=O)c1ccccc1 (stereo unspecified)	-11%	2%	8	-23%	-4%
Nc1ccccc1C(=O)/C=C/c1ccc2c(c1)OCO2	18µM*	?	-3	?	?
COCCCNC(=S)N/N=C/c1cccc(OC)c1O	-43%	1.6µM*	-3	-21%	0.63µM*
CN(C)CCNC(=S)Nc1ccc(Cl)cc1Cl	-3%	4%	-7	3%	-21%
COc1ccc(C2=NC(c3ccc(Cl)cc3)C(c3ccc(Cl)cc3)N2C(=O)N2CCNC(=O)C2)c(OC(C)C)c1 (stereo unspecified)	.	13%	.	.	?
N#CC(c1ccccn1)c1ncc(C(F)(F)F)cc1Cl (stereo unspecified)	-3%	-18%	-11	2%	-1%
COC(=O)C(Cc1ccccc1)NC(=O)c1cc(S(=O)(=O)N(C)C)ccc1Cl (stereo unspecified)	-5%	9%	-75*	4%	1%
COc1ccccc1OCCCCN1CCN(C(c2ccccc2)c2ccccc2)CC1	?	-22%	-80*	?	-12%
O=C(CSc1ccc(Cl)cc1)N1N=CCC1c1ccccc1 (stereo unspecified)	-1%	-6%	-63*	7%	33%
CCN1CCCc2cc(CN(CCN3CCOCC3)C(=S)Nc3cc(F)cc(F)c3)ccc21	3%	1%[10 µM]	-13	1%	7.1µM*
O=C1NC(c2ccccc2)=C(c2nc3ccccc3s2)C(c2ccc(F)cc2)N1 (stereo unspecified)	11%	?	-75*	?	33%
COc1ccc(C(=O)NC(=S)N2CCCC2)cc1	-5%	-12%	-14	0%	-21%
CCOc1cccc2sc(N(CCCN(C)C)C(=O)c3ccc(S(=O)(=O)N(C)Cc4ccccc4)cc3)nc12	?	?	i	?	-65%
O=C(NC1CCN(Cc2ccccc2)CC1)c1c(Cl)cccc1Cl	-4%	-10%	-14	-1%	-2%
SMILES	SW480 rereplic	VP16 counter	IL-1B inflam inh	MCF10A rerep	RORg inh
O=S(=O)(c1ccc(Br)cc1)N1CCC2(CC1)OCCO2	-7%	1%	-5	-2%	25%
COc1ccc(-c2cc(CNc3nc(NC(C)C)nc4cc(-c5ccccc5)sc34)on2)cc1	.	.	-107*	.	.
Cc1cccn2cc(-c3cccc(S(=O)(=O)N4CC(C)OC(C)C4)c3)nc12 (stereo unspecified)	-7%	2%	45	-5%	-29%
COc1cccc(CN(C)C(=O)/C=C/c2ccc(S(=O)(=O)N3CCCCCC3)cc2)c1	4%	-11%	-58*	9%	42%
CC(=O)OC[C@H]1O[C@@H](O/N=C(\C)CCC(=O)OC[C@@H]2O[C@H](C#Cc3ccccc3)C=C[C@@H]2Oc2ccc(C)cc2)[C@H](OC(C)=O)[C@@H](OC(C)=O)[C@H]1OC(C)=O	.	-6%[10 µM]	.	.	-18%[10 µM]
CC(C)N(C(=O)CSc1nnc(-c2cc3ccccc3cc2O)n1Cc1ccco1)C(C)C	11%	.	-7	4%	18%[0.365 µM]
O=C(Cn1nnc(-c2ccc(F)cc2)n1)Nc1cccc(S(=O)(=O)N2CCCC2)c1	-8%	.	13	6%	.
Clc1ccc(-n2nnnc2-c2cnc(-c3ccncc3)nc2-c2cccs2)cc1	?	-19%	-28	?	-8%
Cc1ccc(-n2ncc3c(N4CCN(c5ccccc5)CC4)ncnc32)c(C)c1	8%	-18%	-69*	?	21%
CS(=O)(=O)N(CC(=O)O)c1cc(C(F)(F)F)ccc1Cl	-39%	.	0	2%	.
CC(=O)NN1C(=O)c2ccccc2NC1c1ccco1 (stereo unspecified)	?	7%	3	-14%	1%
COc1ccc(Oc2ncc3nc(-c4ccc(OC)cc4)c(=O)n(C)c3n2)cc1	.	7%	.	.	11%
COc1ccccc1NC(=O)N(Cc1cccs1)Cc1cc2cc3c(cc2[nH]c1=O)OCO3	?	-7%	8	21µM*	?
CCOC(=O)c1ccc(S(=O)(=O)N2CCN(CC(=O)NC(=O)NC3CCCCC3)CC2)cc1	-2%	-5%	-52*	-1%	?
CCCC[C@@H]1CC2=C(C(=O)OC(C)(C)O2)[C@@H](c2ccc(F)cc2)O1	.	.	4	.	.
N/C(=N\OC(=O)c1ccc(Cl)c([N+](=O)[O-])c1)c1ccccc1	1%	-3%	-6	14%	1%
CCOc1cccc2sc(N(CCCN(C)C)C(=O)c3ccc(S(=O)(=O)N(CC)Cc4ccccc4)cc3)nc12	25%	22µM*	-90*	?	?
COc1ccc(S(=O)(=O)NC(=O)C2(C)CCN2C(=O)COc2ccc(Cl)cc2)cc1OC (stereo unspecified)	.	.	0	.	.
Cc1nnc(NC(=O)C2CCN(S(=O)(=O)c3cc([N+](=O)[O-])ccc3Cl)CC2)o1	?	.	9	1%	.
Oc1ccc(C2C=C(c3ccc(F)cc3)Nc3ncnn32)cc1 (stereo unspecified)	10µM*	-3%	3	8%	6%
CC1CN(S(=O)(=O)c2ccc(C(=O)Nc3ccccc3F)cc2)CC(C)O1 (stereo unspecified)	-19%	.	-11	9%	.
